# Results as given in the supplement of paper PMC8728848.
# Many of the other results were omitted from the sample, so the strongest signals are more common in it than they were.
# B1: TIM1 (protein)
# chain: ADGIQSVKVGGEAGPSVTLPCHYSGAVTSMCWNRGSCSLFTCQNGIVWTNGTHVTYRKDTRYKLLGDLSRRDVSLTIENTAVSDSGVYCCRVEHRGWFNDMKITVSLEIVPPHHHHHH
# Assays:
# Assay in all cases: glycan array binding signal (z-score within array); higher = stronger binding
# Details in all cases: glycan notation: IUPAC condensed, linker removed
# [1] = biological target: Fuc(a1-2)Gal(b1-3)GlcNAc(b1-2)Man(a1-3)[Fuc(a1-2)Gal(b1-3)GlcNAc(b1-2)Man(a1-6)]Man(b1-4)GlcNAc(b1-4)[Fuc(a1-6)]GlcNAc
# How it was run: (§1)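 Glycan array binding is given as a within-array Z-score, which can be read as non-binding when negative. The arrays, 3228 of them, came from the Consortium for Functional Glycomics database and were retained only where the protein sequence was available. Z-scores were averaged across arrays of the same protein sequence at different concentrations or buffers and across linkers.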
# [2] = biological target: Fuc(a1-2)Gal(b1-3)GlcNAc(b1-3)GalNAc
# How it was run: as §1
# [3] = biological target: Fuc(a1-2)Gal(b1-4)[Fuc(a1-3)]GlcNAc(b1-2)Man(a1-3)[Fuc(a1-2)Gal(b1-4)[Fuc(a1-3)]GlcNAc(b1-2)Man(a1-6)]Man(b1-4)GlcNAc(b1-4)[Fuc(a1-6)]GlcNAc
# How it was run: as §1
# [4] = biological target: Fuc(a1-2)Gal3S(b1-4)GlcNAc
# How it was run: as §1
# [5] = biological target: Fuc(a1-2)[Gal(a1-3)]Gal(b1-4)GlcNAc(b1-3)[Fuc(a1-2)[Gal(a1-3)]Gal(b1-4)GlcNAc(b1-6)]GalNAc
# How it was run: as §1
# [6] = biological target: Fuc(a1-2)[GalNAc(a1-3)]Gal(b1-3)GlcNAc
# How it was run: as §1
# [7] = biological target: Fuc(a1-2)[GalNAc(a1-3)]Gal(b1-4)GlcNAc(b1-2)Man(a1-3)[Fuc(a1-2)[GalNAc(a1-3)]Gal(b1-4)GlcNAc(b1-2)Man(a1-6)]Man(b1-4)GlcNAc(b1-4)[Fuc(a1-6)]GlcNAc
# How it was run: as §1
# Fuc(a1-4)GlcNAc = biological target: Fuc(a1-4)GlcNAc
# How it was run: as §1
# [8] = biological target: Gal(a1-3)Gal(b1-3)GlcNAc(b1-3)GalNAc
# How it was run: as §1
# [9] = biological target: Gal(a1-3)Gal(b1-3)[Fuc(a1-4)]GlcNAc(b1-2)Man(a1-3)[Gal(a1-3)Gal(b1-3)[Fuc(a1-4)]GlcNAc(b1-2)Man(a1-6)]Man(b1-4)GlcNAc(b1-4)GlcNAc
# How it was run: as §1
# [10] = biological target: Gal(a1-3)Gal(b1-4)GlcNAc(b1-2)Man(a1-3)[Gal(a1-3)Gal(b1-4)GlcNAc(b1-2)Man(a1-6)]Man(b1-4)GlcNAc(b1-4)GlcNAc
# How it was run: as §1
# [11] = biological target: Gal(a1-4)Gal(b1-4)GlcNAc(b1-2)Man(a1-3)[Gal(a1-4)Gal(b1-4)GlcNAc(b1-2)Man(a1-6)]Man(b1-4)GlcNAc(b1-4)GlcNAc
# How it was run: as §1
# Gal(b1-3)GlcNAc6S = biological target: Gal(b1-3)GlcNAc6S
# How it was run: as §1
# [12] = biological target: Gal(b1-3)[Fuc(a1-4)]GlcNAc
# How it was run: as §1
# [13] = biological target: Gal(b1-4)GalNAc(a1-3)[Fuc(a1-2)]Gal(b1-4)GlcNAc
# How it was run: as §1
# Gal(b1-4)GlcNAc(b1-2)Man = biological target: Gal(b1-4)GlcNAc(b1-2)Man
# How it was run: as §1
# [14] = biological target: Gal(b1-4)GlcNAc(b1-3)Gal(b1-4)GlcNAc(b1-2)Man(a1-3)[Gal(b1-4)GlcNAc(b1-3)Gal(b1-4)GlcNAc(b1-2)Man(a1-6)]Man(b1-4)GlcNAc(b1-4)GlcNAc
# How it was run: as §1
# [15] = biological target: Gal(b1-4)GlcNAc(b1-3)Gal(b1-4)GlcNAc(b1-3)Gal(b1-4)GlcNAc(b1-2)Man(a1-3)[Gal(b1-4)GlcNAc(b1-3)Gal(b1-4)GlcNAc(b1-3)Gal(b1-4)GlcNAc(b1-2)Man(a1-6)]Man(b1-4)GlcNAc(b1-4)GlcNAc
# How it was run: as §1
# [16] = biological target: Gal(b1-4)GlcNAc(b1-3)Gal(b1-4)GlcNAc(b1-3)Gal(b1-4)GlcNAc(b1-3)Gal(b1-4)GlcNAc(b1-2)Man(a1-3)[Gal(b1-4)GlcNAc(b1-3)Gal(b1-4)GlcNAc(b1-3)Gal(b1-4)GlcNAc(b1-3)Gal(b1-4)GlcNAc(b1-2)Man(a1-6)]Man(b1-4)GlcNAc(b1-4)GlcNAc
# How it was run: as §1
# [17] = biological target: Gal(b1-4)GlcNAc(b1-3)Gal(b1-4)GlcNAc(b1-3)Gal(b1-4)GlcNAc(b1-3)Gal(b1-4)GlcNAc(b1-2)Man(a1-3)[Gal(b1-4)GlcNAc(b1-3)Gal(b1-4)GlcNAc(b1-3)Gal(b1-4)GlcNAc(b1-3)Gal(b1-4)GlcNAc(b1-2)Man(a1-6)]Man(b1-4)GlcNAc(b1-4)[Fuc(a1-6)]GlcNAc
# How it was run: as §1
# [18] = biological target: Gal(b1-4)GlcNAc(b1-3)Gal(b1-4)GlcNAc(b1-3)Gal(b1-4)GlcNAc(b1-3)Gal(b1-4)GlcNAc(b1-3)Gal(b1-4)GlcNAc(b1-2)Man(a1-3)[Gal(b1-4)GlcNAc(b1-3)Gal(b1-4)GlcNAc(b1-3)Gal(b1-4)GlcNAc(b1-3)Gal(b1-4)GlcNAc(b1-3)Gal(b1-4)GlcNAc(b1-2)Man(a1-6)]Man(b1-4)GlcNAc(b1-4)[Fuc(a1-6)]GlcNAc
# How it was run: as §1
# [19] = biological target: Gal(b1-4)GlcNAc(b1-3)Gal(b1-4)GlcNAc(b1-3)[Gal(b1-4)GlcNAc(b1-3)Gal(b1-4)GlcNAc(b1-6)]GalNAc
# How it was run: as §1
# Gal6S(b1-3)GlcNAc6S = biological target: Gal6S(b1-3)GlcNAc6S
# How it was run: as §1
# Gal6S(b1-4)GlcNAc = biological target: Gal6S(b1-4)GlcNAc
# How it was run: as §1
# [20] = biological target: GalNAc(a1-3)GalNAc(b1-3)Gal(a1-4)Gal(b1-4)Glc
# How it was run: as §1
# [21] = biological target: GalNAc(b1-3)Gal(a1-4)Gal(b1-4)GlcNAc
# How it was run: as §1
binder,measurement,setting,value
B1,glycan array binding signal (z-score),[1],-0.132
same,glycan array binding signal (z-score),[2],-0.153
same,glycan array binding signal (z-score),[3],0.121
same,glycan array binding signal (z-score),[4],-0.264
same,glycan array binding signal (z-score),[5],1.94
same,glycan array binding signal (z-score),[6],-0.189
same,glycan array binding signal (z-score),[7],-0.187
same,glycan array binding signal (z-score),Fuc(a1-4)GlcNAc,8.15
same,glycan array binding signal (z-score),[8],-0.169
same,glycan array binding signal (z-score),[9],0.01
same,glycan array binding signal (z-score),[10],0.343
same,glycan array binding signal (z-score),[11],-0.176
same,glycan array binding signal (z-score),Gal(b1-3)GlcNAc6S,-0.212
same,glycan array binding signal (z-score),[12],-0.25
same,glycan array binding signal (z-score),[13],-0.212
same,glycan array binding signal (z-score),Gal(b1-4)GlcNAc(b1-2)Man,0.009
same,glycan array binding signal (z-score),[14],7.65
same,glycan array binding signal (z-score),[15],3.39
same,glycan array binding signal (z-score),[16],0.208
same,glycan array binding signal (z-score),[17],0.223
same,glycan array binding signal (z-score),[18],-0.05
same,glycan array binding signal (z-score),[19],2.45
same,glycan array binding signal (z-score),Gal6S(b1-3)GlcNAc6S,-0.043
same,glycan array binding signal (z-score),Gal6S(b1-4)GlcNAc,-0.175
same,glycan array binding signal (z-score),[20],-0.178
same,glycan array binding signal (z-score),[21],0.287
